Results on 20 molecules are retold here after PubChem BioAssay (Tox21).

Test [1] deals with Thyrotropin-releasing hormone receptor (Homo sapiens) (UniProt P34981). The experiment in a line: qHTS assay to identify small molecule agonists of the thyrotropin-releasing hormone receptor (TRHR) signaling pathway (AID 1346891; calls by dose curve; note: series mostly up to about 58 µM). In a few lines: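 TRHR-expressing HEK293 cells were plated 18 h at 37 °C/5% CO2, loaded with calcium dye 2 h at 37 °C, then given compound in DMSO; fluorescence was read kinetically for 3 min at 1 s intervals.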
Sequence of Thyrotropin-releasing hormone receptor (Homo sapiens) (P34981 whole entry, looked up): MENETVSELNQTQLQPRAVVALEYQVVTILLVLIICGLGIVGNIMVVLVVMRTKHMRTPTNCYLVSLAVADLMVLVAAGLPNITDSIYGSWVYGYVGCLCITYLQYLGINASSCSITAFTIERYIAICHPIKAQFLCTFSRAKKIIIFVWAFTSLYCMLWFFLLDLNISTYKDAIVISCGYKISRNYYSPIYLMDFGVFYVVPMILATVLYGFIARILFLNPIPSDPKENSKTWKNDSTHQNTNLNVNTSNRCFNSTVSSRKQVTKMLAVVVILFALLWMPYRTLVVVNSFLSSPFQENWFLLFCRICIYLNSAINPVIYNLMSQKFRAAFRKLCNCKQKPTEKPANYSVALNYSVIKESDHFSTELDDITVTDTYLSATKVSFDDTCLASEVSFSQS
(Quantitative high-throughput screening tests each substance at several concentrations.)

The nature of test [2]: Human pregnane X receptor (PXR) small molecule agonists, qHTS cell viability counter screen (AID 1346977). Note: nearly all actives have a fitted effect of over 50% in size. Note: potency is the fitted concentration of half-maximal effect. In outline: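 PXR-Luc HepG2 cells in medium with 5% charcoal-stripped FBS were pre-incubated 5hr, then exposed to compounds for 24hr at 37C. Viability was read in the same wells by CellTiter-Fluor fluorescence, reagent added after 23hr with a 1hr incubation.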
Test [3] in a line: Caspase-3/7 induction in HepG2 cells by small molecules, qHTS assay (AID 1346978). Note: nearly all actives have a fitted effect of over 15% in size. In a few lines:
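Caspase-3/7 induction was measured by Caspase-Glo 3/7 luminescence (30 min, room temperature) after a 17 hr compound exposure of wild-type HepG2 cells seeded at 2,000 per well and pre-incubated 5 hr.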

Test [4] is described as follows: Caspase-3/7 induction in CHO-K1 cells by small molecules, qHTS cell viability counter screen (AID 1346979). Note: nearly all actives have a fitted effect of over 35% in size. In outline:
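Wild-type CHO-K1 cells were seeded at 1,500 per well, rested 5hr at 37 C, then exposed to compounds in DMSO. After 16hr, CellTiter-Fluor reagent was added and fluorescence read 1hr later as the viability measure.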

Test [5] in a line: Caspase-3/7 induction in CHO-K1 cells by small molecules, qHTS assay (AID 1346980). Note: nearly all actives have a fitted effect of over 15% in size. In outline: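 Luminescent Caspase-Glo 3/7 read (30min, room temperature) quantified apoptosis induction. Cells were wild-type CHO-K1, treated with compound for 17hr at 37 C and 5% CO2.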
Test [6] can be described thus: Caspase-3/7 induction in HepG2 cells by small molecules, qHTS cell viability counter screen (AID 1346981). Note: series mostly up to about 92 µM; nearly all actives have a fitted effect of over 30% in size. In a few lines:
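Multiplexed with the caspase-3/7 assay: HepG2 cells, 16 hr compound treatment, CellTiter-Fluor viability detection by fluorescence.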

The target in test [7] is Nuclear receptor subfamily 1 group I member 2 (Homo sapiens) (UniProt O75469). The experiment in a line: Human pregnane X receptor (PXR) small molecule agonists, qHTS assay (AID 1346982). Note: nearly all actives have a fitted effect of over 35% in size. Note: potency is the fitted concentration of half-maximal effect. In a few lines:
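We seeded PXR-Luc HepG2 cells in assay medium containing 5% charcoal-stripped FBS, added compounds 5 hr later, incubated 24 hr, and read luminescence with ONE-Glo reagent.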

In test [8] the target is Cytochrome P450 2D6 (Homo sapiens) (UniProt P10635). The experiment in a line: Cytochrome P450 Family 2 Subfamily D Member 6 (CYP2D6) small molecule antagonists: luciferase reporter qHTS assay (AID 1671196). Note: nearly all actives have a fitted effect of over 50% in size. Note: potency is the fitted concentration of half-maximal effect. In outline:
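Luminescence (RLU), read 20 min after detection reagent, indicated CYP2D6 conversion of proluciferin to luciferin during a 1 h NADPH-dependent reaction at room temperature.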
On the technique in general: A reporter such as luciferase makes a cellular process visible.

Test [9] addresses Cytochrome P450 2C19 (Homo sapiens) (UniProt P33261). The experiment in a line: Cytochrome P450 Family 2 Subfamily C Member 19 (CYP2C19) small molecule antagonists: luciferase reporter qHTS assay (AID 1671197). Note: nearly all actives have a fitted effect of over 65% in size. Note: potency is the fitted concentration of half-maximal effect. In a few lines:
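Luminescent readout of CYP2C19 activity: luciferin product detected 20 min after adding detection reagent. Before that, compound and enzyme-substrate mix preincubated 10 min at room temperature; NADPH-regenerating system started a 1 h, 37C reaction. Ketoconazole as positive control.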

For test [10], the target named is Cytochrome P450 2C9 (Homo sapiens) (UniProt P11712). Put plainly: Cytochrome P450 Family 2 Subfamily C Member 9 (CYP2C9) small molecule antagonists: luciferase reporter qHTS assay (AID 1671198). Note: nearly all actives have a fitted effect of over 50% in size. Note: potency is the fitted concentration of half-maximal effect. In a few lines: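 Enzyme-substrate mix preincubated with compound 10 min at room temperature; reaction started with NADPH regeneration solution, 1 h 37C. Luminescent luciferin product read after 20 min detection reagent.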
Sequence of Cytochrome P450 2C9 (Homo sapiens) (P11712 whole entry, looked up): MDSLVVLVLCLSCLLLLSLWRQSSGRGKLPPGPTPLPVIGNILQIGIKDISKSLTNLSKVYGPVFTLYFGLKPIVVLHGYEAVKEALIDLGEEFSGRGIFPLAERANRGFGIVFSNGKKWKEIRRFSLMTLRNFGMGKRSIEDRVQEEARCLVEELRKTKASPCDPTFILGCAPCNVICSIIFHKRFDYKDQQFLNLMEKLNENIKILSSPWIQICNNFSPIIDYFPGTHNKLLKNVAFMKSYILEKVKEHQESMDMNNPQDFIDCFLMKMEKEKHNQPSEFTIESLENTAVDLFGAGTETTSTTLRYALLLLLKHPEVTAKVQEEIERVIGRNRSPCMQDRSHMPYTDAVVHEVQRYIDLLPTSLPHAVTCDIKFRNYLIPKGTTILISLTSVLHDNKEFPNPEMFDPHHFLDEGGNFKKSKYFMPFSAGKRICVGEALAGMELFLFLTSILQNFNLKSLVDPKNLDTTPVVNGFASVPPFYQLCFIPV

The target in test [11] is Cytochrome P450 1A2 (Homo sapiens) (UniProt P05177). The experiment in a line: Cytochrome P450 Family 1 Subfamily A Member 2 (CYP1A2) small molecule antagonists: luciferase reporter qHTS assay (AID 1671199). Note: nearly all actives have a fitted effect of over 50% in size. Note: potency is the fitted concentration of half-maximal effect. In outline: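 CYP1A2 turnover of a luminogenic substrate was quantified after 1 h with NADPH regeneration at room temperature. Furafylline served as positive control.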
Sequence of Cytochrome P450 1A2 (Homo sapiens) (P05177 whole entry, looked up): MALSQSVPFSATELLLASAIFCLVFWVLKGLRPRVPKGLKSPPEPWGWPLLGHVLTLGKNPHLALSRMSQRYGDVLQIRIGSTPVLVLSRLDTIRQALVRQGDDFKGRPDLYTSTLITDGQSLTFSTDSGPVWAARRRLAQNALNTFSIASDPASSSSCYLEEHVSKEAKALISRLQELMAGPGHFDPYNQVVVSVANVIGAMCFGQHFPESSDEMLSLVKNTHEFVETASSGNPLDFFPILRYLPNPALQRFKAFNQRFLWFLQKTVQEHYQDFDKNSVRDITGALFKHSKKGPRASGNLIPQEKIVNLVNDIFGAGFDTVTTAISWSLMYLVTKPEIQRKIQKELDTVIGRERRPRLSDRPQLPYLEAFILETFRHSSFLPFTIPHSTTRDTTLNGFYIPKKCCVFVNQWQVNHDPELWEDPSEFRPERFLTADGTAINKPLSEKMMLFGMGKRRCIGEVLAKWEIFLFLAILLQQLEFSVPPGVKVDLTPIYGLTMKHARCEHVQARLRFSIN

The target in test [12] is Cytochrome P450 3A4 (Homo sapiens) (UniProt P08684). Put plainly: Cytochrome P450 Family 3 Subfamily A Member 4 (CYP3A4) small molecule antagonists: luciferase reporter qHTS assay (AID 1671201). Note: nearly all actives have a fitted effect of over 50% in size. Note: potency is the fitted concentration of half-maximal effect. In outline:
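P450-Glo CYP3A4 system with proluciferin substrate; compounds preincubated 10 min RT with enzyme-substrate mix, then NADPH regeneration added for 1 h RT. Detection reagent 20 min, luminescence read as relative luminescence units.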

Test [13] deals with Voltage-gated inwardly rectifying potassium channel KCNH2 (Homo sapiens) (UniProt Q12809). Put plainly: Human Ether-a-go-go-Related Gene (hERG) channel small molecule antagonists: fluorescence cell-based qHTS assay (AID 1671200). In a few lines:
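U2OS cells expressing the channel were plated at 1000 cells/well, incubated overnight at 37 C, then loaded with FluxOR II thallium-sensitive dye for 1 h at room temperature in the dark, with a further 10 min at room temperature before stimulation.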
In general terms: Block of hERG is tested as a sign of cardiac risk.

The target of test [14] is Nuclear receptor subfamily 1 group I member 2 (Rattus norvegicus) (UniProt Q9R1A7). Put plainly: Rat pregnane X receptor (rPXR) activation by small molecules, qHTS assay (AID 1346983). Note: nearly all actives have a fitted effect of over 20% in size. As to conditions: rPXR luciferase reporter cells, One-Glo luminescence, 24 h; max activation: active compounds read high. In outline: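 Luminescent readout (One-Glo luciferase, 30 min room temperature) followed 24 hr compound treatment at 37 C of rPXR cells plated 2,000 per well and preincubated 5hr; qHTS format with compounds delivered in DMSO.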
Sequence of Nuclear receptor subfamily 1 group I member 2 (Rattus norvegicus) (Q9R1A7 whole entry, looked up): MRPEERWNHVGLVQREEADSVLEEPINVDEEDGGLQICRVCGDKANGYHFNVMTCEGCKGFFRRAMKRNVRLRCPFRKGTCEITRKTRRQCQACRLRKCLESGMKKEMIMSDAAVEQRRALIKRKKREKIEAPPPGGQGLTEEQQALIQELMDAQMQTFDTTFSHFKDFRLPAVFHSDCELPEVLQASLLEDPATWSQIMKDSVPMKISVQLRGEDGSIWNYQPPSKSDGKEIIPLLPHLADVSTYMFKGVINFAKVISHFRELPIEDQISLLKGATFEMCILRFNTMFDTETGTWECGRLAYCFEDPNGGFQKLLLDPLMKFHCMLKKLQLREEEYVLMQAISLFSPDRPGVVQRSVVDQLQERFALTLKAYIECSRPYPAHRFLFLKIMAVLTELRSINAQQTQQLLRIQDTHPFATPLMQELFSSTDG

A number with no mark means an inactive call. Results filed as inconclusive are left out. The source made the active and inactive calls. Unless noted, calls come from the whole dose curve; as a rule, active = well fitted curve in the direction sought with a large enough effect in the repeat runs; inconclusive = weak or mixed curves; inactive = no such curve, though single readings can be large; an effect the other way counts as inactive or inconclusive.
% is set by controls: 0 for no effect and ±100 for the full control effect.

Sequence of Cytochrome P450 2C19 (Homo sapiens) (P33261 whole entry, looked up): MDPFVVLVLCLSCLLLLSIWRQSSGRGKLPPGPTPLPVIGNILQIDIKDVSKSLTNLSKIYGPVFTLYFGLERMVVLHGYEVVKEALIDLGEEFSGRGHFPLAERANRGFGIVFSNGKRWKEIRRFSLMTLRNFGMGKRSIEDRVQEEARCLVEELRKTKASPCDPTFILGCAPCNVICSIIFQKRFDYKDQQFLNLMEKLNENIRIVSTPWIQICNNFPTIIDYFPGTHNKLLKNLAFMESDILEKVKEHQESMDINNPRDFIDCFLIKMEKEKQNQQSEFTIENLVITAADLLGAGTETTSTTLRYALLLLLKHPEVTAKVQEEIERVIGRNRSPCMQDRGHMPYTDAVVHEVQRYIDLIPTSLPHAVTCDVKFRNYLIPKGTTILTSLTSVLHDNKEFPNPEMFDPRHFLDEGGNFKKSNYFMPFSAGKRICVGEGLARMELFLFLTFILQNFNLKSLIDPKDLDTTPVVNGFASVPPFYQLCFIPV
Sequence of Nuclear receptor subfamily 1 group I member 2 (Homo sapiens) (O75469 whole entry, looked up): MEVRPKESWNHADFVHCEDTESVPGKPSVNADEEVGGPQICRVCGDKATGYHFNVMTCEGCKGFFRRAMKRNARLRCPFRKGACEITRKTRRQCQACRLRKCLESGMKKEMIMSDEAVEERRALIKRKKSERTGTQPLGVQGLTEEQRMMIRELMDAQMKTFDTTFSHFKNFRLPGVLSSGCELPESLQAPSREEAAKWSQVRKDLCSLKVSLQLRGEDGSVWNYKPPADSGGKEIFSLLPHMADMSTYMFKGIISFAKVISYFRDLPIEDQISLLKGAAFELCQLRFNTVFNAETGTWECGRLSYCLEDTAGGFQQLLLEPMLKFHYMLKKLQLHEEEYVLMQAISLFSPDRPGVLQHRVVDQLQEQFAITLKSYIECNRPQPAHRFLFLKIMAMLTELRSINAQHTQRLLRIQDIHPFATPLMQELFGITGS
Sequence of Cytochrome P450 2D6 (Homo sapiens) (P10635 whole entry, looked up): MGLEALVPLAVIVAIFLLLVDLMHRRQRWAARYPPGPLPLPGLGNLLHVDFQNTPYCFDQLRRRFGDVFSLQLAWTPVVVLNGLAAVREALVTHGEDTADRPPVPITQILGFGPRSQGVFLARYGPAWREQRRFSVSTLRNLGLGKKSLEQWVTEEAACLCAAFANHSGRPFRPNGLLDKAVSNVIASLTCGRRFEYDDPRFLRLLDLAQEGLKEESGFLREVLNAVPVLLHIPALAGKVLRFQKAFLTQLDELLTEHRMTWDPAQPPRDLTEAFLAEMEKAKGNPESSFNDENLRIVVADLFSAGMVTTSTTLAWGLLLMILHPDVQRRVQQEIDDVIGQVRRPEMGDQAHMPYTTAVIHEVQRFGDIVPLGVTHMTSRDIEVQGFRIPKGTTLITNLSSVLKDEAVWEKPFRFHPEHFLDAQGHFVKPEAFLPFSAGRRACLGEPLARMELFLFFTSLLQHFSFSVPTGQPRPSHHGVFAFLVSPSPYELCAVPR
Sequence of Voltage-gated inwardly rectifying potassium channel KCNH2 (Homo sapiens) (Q12809 whole entry, looked up): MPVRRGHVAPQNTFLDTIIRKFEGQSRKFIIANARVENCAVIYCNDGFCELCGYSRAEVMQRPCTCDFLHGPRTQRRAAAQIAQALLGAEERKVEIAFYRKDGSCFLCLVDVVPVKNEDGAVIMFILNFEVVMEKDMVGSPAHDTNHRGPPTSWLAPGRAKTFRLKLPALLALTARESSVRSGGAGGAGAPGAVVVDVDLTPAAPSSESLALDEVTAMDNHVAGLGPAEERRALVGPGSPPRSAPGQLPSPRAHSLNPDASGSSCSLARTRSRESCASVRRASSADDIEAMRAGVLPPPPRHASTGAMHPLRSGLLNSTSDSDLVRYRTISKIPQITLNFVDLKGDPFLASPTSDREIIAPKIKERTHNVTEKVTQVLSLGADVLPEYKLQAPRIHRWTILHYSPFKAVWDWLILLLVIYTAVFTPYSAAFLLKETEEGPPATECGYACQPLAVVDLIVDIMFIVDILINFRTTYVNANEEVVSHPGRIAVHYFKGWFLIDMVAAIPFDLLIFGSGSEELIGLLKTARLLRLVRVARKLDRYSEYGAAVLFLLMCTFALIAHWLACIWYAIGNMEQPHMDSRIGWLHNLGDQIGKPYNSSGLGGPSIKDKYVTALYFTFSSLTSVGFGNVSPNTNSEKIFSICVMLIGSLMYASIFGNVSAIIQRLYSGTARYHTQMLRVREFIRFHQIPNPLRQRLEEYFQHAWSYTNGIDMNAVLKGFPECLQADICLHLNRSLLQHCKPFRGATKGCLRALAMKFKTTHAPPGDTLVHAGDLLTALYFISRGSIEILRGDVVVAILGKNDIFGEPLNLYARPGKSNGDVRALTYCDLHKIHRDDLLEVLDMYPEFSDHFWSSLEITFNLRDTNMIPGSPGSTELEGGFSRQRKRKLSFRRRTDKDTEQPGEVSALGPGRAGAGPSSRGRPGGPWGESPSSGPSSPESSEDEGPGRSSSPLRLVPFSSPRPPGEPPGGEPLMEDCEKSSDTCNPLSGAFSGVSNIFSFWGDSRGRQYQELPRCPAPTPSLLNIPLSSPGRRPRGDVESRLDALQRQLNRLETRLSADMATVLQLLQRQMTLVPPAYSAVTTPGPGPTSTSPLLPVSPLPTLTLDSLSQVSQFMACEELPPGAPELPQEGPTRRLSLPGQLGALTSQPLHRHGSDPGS
Sequence of Cytochrome P450 3A4 (Homo sapiens) (P08684 whole entry, looked up): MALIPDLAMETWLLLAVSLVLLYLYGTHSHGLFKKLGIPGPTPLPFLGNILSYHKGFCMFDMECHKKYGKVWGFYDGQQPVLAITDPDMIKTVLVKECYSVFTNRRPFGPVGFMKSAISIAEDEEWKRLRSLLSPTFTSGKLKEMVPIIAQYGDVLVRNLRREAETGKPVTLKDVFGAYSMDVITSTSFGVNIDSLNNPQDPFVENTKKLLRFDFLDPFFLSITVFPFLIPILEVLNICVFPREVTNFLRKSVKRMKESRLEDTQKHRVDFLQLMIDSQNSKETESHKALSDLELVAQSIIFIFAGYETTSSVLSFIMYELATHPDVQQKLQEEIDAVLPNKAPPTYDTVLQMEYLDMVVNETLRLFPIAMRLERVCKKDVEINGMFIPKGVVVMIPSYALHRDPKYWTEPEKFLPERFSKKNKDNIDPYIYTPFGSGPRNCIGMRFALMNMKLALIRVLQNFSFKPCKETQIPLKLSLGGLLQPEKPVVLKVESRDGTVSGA

Regarding `CN1[C@@H]2CC[C@H]1CC(NC(=O)n1c(=O)[nH]c3ccccc31)C2` (some centres not stated), the molecule was classed as inactive in [1], in test [3], in test [5] and in test [6]. Moreover, the Potency entry in test [2], in test [4], in test [7], in [9], in test [10] and in test [11] was “inactive” each time. Besides, the Potency entry in test [12] was “inactive”. Besides, the Potency in test [8] is 0.776 µM (active).

In the case of `CCC(=O)c1cccc(Cl)c1`, the outcome in [1], in test [3], in [5] and in [6] was inactive. Also, the Potency entry in test [2], in test [4], in test [7], in test [8], in test [9] and in test [10] was “inactive” throughout. The Potency entry in [11], in [13] and in test [12] was “inactive” throughout.

`CC(=O)OC(C)(C)C`: the molecule was called inactive in test [1], in test [3], in [5] and in test [6]. The Potency entry in test [2], in test [4], in test [7], in test [9], in test [10] and in [11] was “inactive” each time. Also, the Potency result in test [13] and in test [12] was “inactive” in each case.

Turning to `CC1(C)OC(=O)Nc2ccc(Br)cc21`, the molecule was called inactive in test [1], in test [3], in test [5] and in [6]. The Potency result in test [2], in test [4], in test [8] and in [13] was “inactive” in each case. Also, the Potency was 23.7 µM (active) in [7] and 17.4 µM (active) in test [9].

`O=S(=O)(c1cccc2cnccc12)N1CCCNCC1`: the molecule was called inactive in test [1], in [3], in test [5] and in test [6]. In [2], the Potency is 26.6 µM (active). For the same molecule, the Potency result in [4], in test [9], in test [11] and in [13] was “inactive” in each case.

With `C=C(C)C(=O)OCCC(C)OC(=O)C(=C)C` (configuration not stated), the outcome in test [1], in test [3], in [5] and in test [6] was inactive. Also, the Potency entry in [2], in test [4], in test [7], in test [8], in [9] and in test [13] was “inactive” throughout. Besides, the Potency result in [12] was “inactive”.

On to `C=CCOc1nc(OCC=C)nc(OCC=C)n1`, for which the result in [1], in [3], in test [5] and in test [6] was inactive. Besides, the Potency result in test [2], in test [4] and in test [13] was “inactive” throughout. The Potency in test [8] is 39.9 µM (active); in [9] it was 1.78 µM (active); in [10] it was 15.9 µM (active); in test [12], 12.6 µM (active).

Consider `Cc1onc(-c2ccccc2)c1-c1ccc(S(N)(=O)=O)cc1`, for which the call in test [1], in test [3], in test [5] and in test [6] was inactive. Besides, the Potency result in test [2], in test [4], in test [11], in test [13] and in [12] was “inactive” throughout. Further, the max activation in test [14] was -3.92%. In addition, the Potency in [9] was 7.76 µM (active); in test [10], 13.8 µM (active).

Consider `CCCCN(CCO)CCO`, for which the result in test [1], in [3], in test [5] and in test [6] was inactive. Also, the Potency entry in test [2], in test [4], in [7], in test [8], in [9] and in test [11] was “inactive” in each case. Moreover, the Potency result in [13] and in [12] was “inactive” in each case.

Consider `CN(C)N=Nc1ccccc1`, for which the call in [1], in test [3], in [5] and in [6] was inactive. Besides, the Potency result in [2], in test [4], in [7], in test [8], in test [9] and in [10] was “inactive” throughout. Besides, the Potency entry in test [13] and in test [12] was “inactive” throughout.

For `O=C(O)/C=C/c1ccc(Cn2ccnc2)cc1`, the outcome in test [1], in test [3], in [5] and in test [6] was inactive. Further, the Potency entry in test [2], in [4], in [8] and in test [13] was “inactive” in each case. Also, in [14], the max activation is -1.1%. Besides, the Potency is 17.4 µM (active) in test [10] and 24.5 µM (active) in [11].

In the case of `c1ccc(SCCSc2ccccc2)cc1`, the result in test [1], in test [3], in [5] and in test [6] was inactive. Besides, the Potency entry in [2], in [4], in [13] and in test [12] was “inactive” each time. In addition, the Potency in test [7] was 7.63 µM (active); in test [9] it was 3.53 µM (active); in test [11] it was 31.4 µM (active).

With `NC1CCN(c2cccc(Cl)n2)CC1`, the outcome in test [1], in test [3], in [5] and in test [6] was inactive. For the same molecule, the Potency entry in test [2], in test [4], in test [7], in test [9], in test [10] and in test [13] was “inactive” in each case. The Potency entry in test [12] was “inactive”. In addition, the Potency in test [8] was 1.23 µM (active).

Consider `COC(=O)C1=C(C)NC(C)=C(C(=O)OCC(C)=O)C1c1ccccc1[N+](=O)[O-]` (configuration not stated), for which the call in test [1], in [3], in [5] and in [6] was inactive. Moreover, the Potency entry in test [2], in test [4], in [8] and in [13] was “inactive” each time. In addition, the Potency in test [9] was 5.49 µM (active); in test [10], 13.8 µM (active); in test [11] it was 2.45 µM (active).

`O=C(O)c1cccc(C(=O)O)n1`: the call in [1], in [3], in [5] and in test [6] was inactive. Also, the Potency result in test [2], in [4], in test [7], in [8], in [10] and in [11] was “inactive” throughout. In addition, the Potency result in [13] and in test [12] was “inactive” in each case.

In the case of `C1COCCO1`, the result in test [1], in [3], in test [5] and in [6] was inactive. Besides, the Potency result in test [2], in test [4], in test [7], in test [8], in [13] and in test [12] was “inactive” each time. In addition, the Potency in [9] was 36.4 µM (active).

Turning to `NS(=O)(=O)c1cc(C2(O)NC(=O)c3ccccc32)ccc1Cl` (configuration not stated), the outcome in test [1], in test [3], in test [5] and in test [6] was inactive. For the same molecule, the Potency result in test [2], in test [4], in [8], in test [10] and in test [13] was “inactive” throughout. The max activation in test [14] was -0.257%.

`OCC(O)[C@@H](O)[C@H](O)[C@H](O)CO[C@H]1O[C@H](CO)[C@@H](O)[C@H](O)[C@H]1O` (some centres not stated): the molecule was called inactive in [1], in test [3], in [5] and in test [6]. In addition, the Potency entry in [2], in test [4], in test [7], in test [8], in [13] and in test [12] was “inactive” in each case. Further, the Potency in [9] was 19.9 µM (active).

`CC/C=C\CCCCO`: the call in test [1], in test [3], in test [5] and in test [6] was inactive. For the same molecule, the Potency result in [2], in [4], in [7], in test [8], in [9] and in [11] was “inactive” throughout. Moreover, the Potency entry in test [13] and in [12] was “inactive” throughout.

On to `CCCOc1ccccc1-c1nc2n[nH]nc2c(=O)[nH]1`, for which the molecule was called inactive in test [1], in [3], in [5] and in test [6]. In addition, the Potency result in test [2], in [4], in [7], in test [8], in [9] and in test [10] was “inactive” each time. The Potency result in test [13] and in [12] was “inactive” in each case.
